Hits are enriched below; roughly 0.93% of the tested compounds scored in any of these assays.
RPL19A-GFP yeast – alters RPL19A-GFP fluorescence in TOR pathway yeast screen; S. cerevisiae RPL19A-GFP strain, flow cytometry, 3 h; hits give low values; 330,000 tested, 0.3% active; AID 2025; percent response vs DMSO, % at 10 µM;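 active = percent response vs DMSO below 50%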;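 also: median channel GFP fluorescence of the barcoded RPL19A-GFP strain; ratio of sample median GFP to plate DMSO average so 100% = DMSO; lower means less RPL19A-GFP as with rapamycin TOR inhibition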
MEP2-GFP yeast – yeast TOR pathway MEP2-GFP modulation. GFP response vs DMSO, % at 10 µM. S. cerevisiae MEP2-GFP strain, flow cytometry GFP, 3 h; 100% = DMSO control level. 330,000 tested, 0.51% active;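 active = GFP response versus DMSO above a set limit, roughly screen mean plus 3 SD, cut at about 180% in these data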;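 also: median GFP fluorescence of the barcode-gated MEP2-GFP cells per well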
LAP4 TOR yeast – modulators of TOR pathway LAP4-GFP in S. cerevisiae. 320,000 tested, 0.34% active. S. cerevisiae LAP4-GFP multiplex, flow cytometry GFP, 3 h; median GFP as percent of DMSO wells. GFP response vs DMSO, % at 10 µM;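 active = GFP response vs DMSO above a set limit, about the screen mean plus 3 SD, cut at about 150% in these data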
AGP1 TOR yeast – alters AGP1-GFP fluorescence in TOR pathway yeast screen | 320,000 tested, 0.02% active | S. cerevisiae AGP1-GFP multiplex flow cytometry, 3 h; GFP as percent of DMSO wells | GFP response vs DMSO, % at 10 µM | AID 2066;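 active = GFP response relative to DMSO above a set limit, near screen average plus 3 SD, cut at about 150% in these data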;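 also: median GFP channel fluorescence of the gated AGP1 strain per well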
CIT2-GFP yeast – alters CIT2-GFP fluorescence in TOR pathway yeast screen | GFP response vs DMSO, % at 10 µM | 320,000 tested, 0.065% active | S. cerevisiae CIT2-GFP strain, flow cytometry, 3 h; 100 means same as DMSO wells | AID 2029;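 active = GFP response relative to DMSO above a set limit, near the screen mean plus 3 SD, cut at about 150% in these data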;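 also: ratio of well median GFP fluorescence to mean of DMSO wells on the plate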
LAP4-GFP pick2 – second confirmation of modulators of TOR reporter LAP4-GFP in yeast; shares compounds with LAP4 TOR yeast; S. cerevisiae LAP4-GFP strain, flow cytometry GFP, 3 h; GFP response vs DMSO, % at 10 µM; 590 tested, 20% active; AID 2621;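 active = GFP signal as percent of the solvent control above about 150%, meaning raised reporter expression, limit read from the data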;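 also: ratio of well median GFP fluorescence to plate DMSO mean so 100% = DMSO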
MEP2 cherry2 – second confirmation of modulators of TOR reporter MEP2-GFP in yeast; GFP response vs DMSO, % at 10 µM; AID 2622; S. cerevisiae MEP2-GFP strain, flow cytometry GFP, 3 h; shares compounds with LAP4 TOR yeast; 590 tested, 10% active;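 active = GFP signal above 150% of the solvent control wells, that is a rise of more than half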;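 also: median channel GFP fluorescence of all gated yeast cells per well; ratio of median GFP to plate DMSO average so 100% = DMSO level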
RPL19A-GFP pick2 – second confirmation of modulators of TOR reporter RPL19A-GFP in yeast. shares compounds with LAP4 TOR yeast. S. cerevisiae RPL19A-GFP strain, flow cytometry GFP, 3 h; hits give low values; 100% means same as DMSO wells. GFP response vs DMSO, % at 10 µM. 590 tested, 3% active. AID 2623;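 active = under 65% GFP response relative to DMSO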;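 also: median GFP channel fluorescence per well over the all cells gate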
CIT2 GFP CP2 – second confirmation of modulators of TOR reporter CIT2-GFP in yeast; GFP response vs DMSO, % at 10 µM; shares compounds with LAP4 TOR yeast; S. cerevisiae CIT2-GFP strain, flow cytometry GFP, 3 h; DMSO control wells read 100%; 590 tested, 8% active;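 active = GFP response vs DMSO above about 150%, limit read from the data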;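 also: median green fluorescence per well over all gated yeast cells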
AGP1 GFP CP2 – yeast AGP1-GFP TOR reporter modulation, second cherry pick; shares compounds with LAP4 TOR yeast; S. cerevisiae AGP1-GFP strain, flow cytometry GFP, 3 h; percent response vs DMSO, % at 10 µM; 590 tested, under 10 active;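 active = over 150 percent of DMSO response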;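 also: median GFP channel fluorescence over all cells without mother daughter split; sample median GFP divided by mean DMSO control so 100% equals DMSO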
s288c autofl DR – counter-screen for autofluorescence of TOR hits in yeast s288c | fluorescence change (span) at 33 µM | AID 488829 | S. cerevisiae s288c parental, compound autofluorescence, flow cytometry, 3 h | 110 tested, under 10 active | shares compounds with LAP4 TOR yeast;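 active = fluorescence change span, or the activity score built from it, above 25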
TORC1 bypass – stops wildtype yeast growth while TORC1 bypass cells still grow. 120 tested, under 10 active. S. cerevisiae BY4741 spot growth rating, 48-72 h; hits give low values. shares compounds with LAP4 TOR yeast. growth rating (0-3) at 30 µM;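 active = growth rating at most 1 for wild type yeast while the TORC1 bypass strain still grows fully, rated 3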
* = called active by the depositor; [ ] = remark or other dose.

Screening COc1cc(-n2nnnc2SC)c(OC)cc1Cl returned RPL19A-GFP yeast 101.2, MEP2-GFP yeast 101.2, LAP4 TOR yeast 103.0, AGP1 TOR yeast 116.1 and CIT2-GFP yeast 107.1.
N#Cc1c(-c2ccccc2)nc(SCC(=O)NC2CCCCC2)[nH]c1=O was read as RPL19A-GFP yeast 119.8, MEP2-GFP yeast 116.4, LAP4 TOR yeast 107.2, AGP1 TOR yeast 120.4 and CIT2-GFP yeast 112.2.
For CN(C)c1nccc(N(Cc2ccccc2)Cc2ccccc2)c1C#N the results were RPL19A-GFP yeast 101.3, MEP2-GFP yeast 95.3, LAP4 TOR yeast 106.8, AGP1 TOR yeast 97.1 and CIT2-GFP yeast 96.3.
Screening CCCC(=O)Nc1nn(C)c2nc3c(C)cccc3cc12 returned RPL19A-GFP yeast 38.7*[may fluoresce violet], MEP2-GFP yeast 565.4*[may fluoresce violet], LAP4 TOR yeast 101.8 and CIT2-GFP yeast inconclusive.
Screening COc1ccc(C2SCC(C(=O)O)N2C(C)=O)cc1 (stereo unspecified) returned RPL19A-GFP yeast 96.5, MEP2-GFP yeast 102.8, LAP4 TOR yeast 97.2, AGP1 TOR yeast 98.8 and CIT2-GFP yeast 103.0.
`CC(=O)c1ccc(NC(=O)CN2CCC(NC(=O)C3CCCCC3)CC2)cc1` gave RPL19A-GFP yeast 104.9, MEP2-GFP yeast 175.3*, LAP4 TOR yeast 124.4, AGP1 TOR yeast 104.8 and CIT2-GFP yeast 134.3.
`O=c1[nH]c(CSc2ccccn2)nc2ccccc12` gave RPL19A-GFP yeast 97.6, MEP2-GFP yeast 104.5, LAP4 TOR yeast 98.6, AGP1 TOR yeast 94.3 and CIT2-GFP yeast 101.0.
`Nc1nc(NCC2CCCO2)nc(Nc2cccc(F)c2)c1[N+](=O)[O-]` (stereo unspecified) gave RPL19A-GFP yeast 98.1, MEP2-GFP yeast 94.1, LAP4 TOR yeast 114.3, AGP1 TOR yeast 96.4, CIT2-GFP yeast 98.1, s288c autofl DR 0.06 and TORC1 bypass 3.
For CCCc1cc(=O)oc2c3c(c(Cl)cc12)OCN(CCCO)C3 the results were RPL19A-GFP yeast 19.7*[may fluoresce violet], MEP2-GFP yeast 885.5*[may fluoresce violet], LAP4 TOR yeast 63.1, AGP1 TOR yeast inconclusive and CIT2-GFP yeast inconclusive.

Source: PubChem BioAssay (NMMLSC)
